Experimental data: the supplement of paper PMC6555819

Tests used:
Experiment in all cases: PBM binding z-score (relative to random genomic background probes); higher = stronger binding; sequences stand for … in GC…GCGATTGACAGCGTAGAATGAAGG
[1] = tested on: PPARg:RXRa DBDmut IVT, anti-RXR (DBD mutation: RXRa K156A/R161A, NR concentration 270 nM, RXRa partner concentration 90 nM)
In short: (§1)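 Scanned fluorescence from custom Agilent 4×180K protein-binding microarrays was regression-normalized. Binding z-scores use random background probes as reference. Ligand-free nuclear receptor dimers were incubated on the arrays for 1 h and detected with antibodies against each partner (one per run).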

[2] = tested on: PPARg:RXRa IVT, anti-PPARg (NR concentration 270 nM, RXRa partner concentration 90 nM)
In short: as §1

[3] = tested on: PPARg DBDmut:RXRa IVT, anti-PPARg (DBD mutation: PPARg1 K132A/R137A, NR concentration 270 nM, RXRa partner concentration 90 nM)
In short: as §1

[4] = tested on: PPARg DBDmut IVT, anti-PPARg (DBD mutation: PPARg1 K132A/R137A, NR concentration 270 nM)
In short: as §1

[5] = tested on: PPARg homodimer (NR concentration 180 nM)
In short: as §1

[6] = tested on: PXR:RXRa (NR concentration 270 nM, RXRa partner concentration 90 nM)
In short: as §1

[7] = tested on: PXR homodimer (NR concentration 270 nM)
In short: as §1

[8] = tested on: RARa:RXR (NR concentration 270 nM, RXRa partner concentration 90 nM)
In short: as §1

[9] = tested on: RARa homodimer (NR concentration 270 nM)
In short: as §1

[10] = tested on: RARb:RXRa (NR concentration 270 nM, RXRa partner concentration 90 nM)
In short: as §1

[11] = tested on: RARb homodimer (NR concentration 270 nM)
In short: as §1

[12] = tested on: RARg:RXRa (NR concentration 270 nM, RXRa partner concentration 90 nM)
In short: as §1

[13] = tested on: RARg homodimer (NR concentration 270 nM)
In short: as §1

[14] = tested on: RXRa DBDmut IVT, anti-RXR (DBD mutation: RXRa K156A/R161A, NR concentration 90 nM)
In short: as §1

[15] = tested on: RXRa homodimer (NR concentration 180 nM)
In short: as §1

[16] = tested on: THRa:RXRa (NR concentration 90 nM, RXRa partner concentration 90 nM)
In short: as §1

[17] = tested on: THRa homodimer (NR concentration 90 nM)
In short: as §1

[18] = tested on: VDR homodimer (NR concentration 270 nM)
In short: as §1

Row | Sequence | PBM binding z-score [1] | PBM binding z-score [2] | PBM binding z-score [3] | PBM binding z-score [4] | PBM binding z-score [5] | PBM binding z-score [6] | PBM binding z-score [7] | PBM binding z-score [8] | PBM binding z-score [9] | PBM binding z-score [10] | PBM binding z-score [11] | PBM binding z-score [12] | PBM binding z-score [13] | PBM binding z-score [14] | PBM binding z-score [15] | PBM binding z-score [16] | PBM binding z-score [17] | PBM binding z-score [18]
1 | TCTGGTAGGTCAGTTGGTCAGCTAACGAGCTGCC | 3.49 | 4.52 | -0.0249 | -0.0633 | 1.33 | 0.675 | -0.287 | 0.778 | 0.532 | 3.62 | 2.92 | 3.09 | 3.99 | 0.902 | 1.37 | 0.644 | 0.0551 | 0.292
2 | TATACAGGGTCAAGGGCCAGAGTACGAATGTCGA | 2.4 | 4.69 | 2.98 | 1.83 | 3.27 | 3.99 | 0.571 | 4.97 | 1.16 | 4.61 | 3.62 | 5.65 | 5.33 | 2.14 | 6.23 | 3.68 | 1.08 | 2.13
3 | CCTACTGGGCCATTCCGAGGTCATTGATCATATG | 4.18 | 4.34 | 0.312 | -0.485 | 1.24 | 4.4 | 4.22 | 3.88 | 0.0189 | 2.63 | 3.36 | 3.43 | 2.28 | 1.08 | 2.86 | 3.68 | 3.62 | 4.08
4 | CAAACTAAGTCAAGAGGTCAAAGTCCGCTTCCCG | 2.44 | 3.45 | 0.624 | 0.834 | 4.63 | 5.85 | 2.97 | 6.57 | 2 | 4.35 | 4.49 | 5.8 | 4.46 | 2.11 | 6.2 | 3.92 | 1.7 | 4.04
5 | TGTAGTTGGTCACGGAGGTCACACACGACGGGTA | 0.726 | 3.95 | 0.96 | 0.805 | 2.4 | 4.14 | 0.948 | 4.35 | 0.915 | 3.87 | 4.39 | 4.74 | 4.47 | -0.214 | 4.76 | 3.6 | 2.44 | 2.45
6 | TCTATTAGTTGAAGGGCTACCGACGAGTCCGTTT | 2.41 | 0.0404 | 0.251 | -0.451 | 1.24 | 0.647 | 0.375 | 0.611 | 1.16 | 0.525 | 0.0763 | 0.0303 | 0.0781 | 1.63 | 0.354 | -0.151 | -0.0569 | 1.04
7 | CCGACTGGGGCAAGGGTACCATAACGCACAGCCA | 2.26 | 3.6 | 0.123 | -0.113 | 0.601 | -0.478 | -0.439 | -0.197 | -0.395 | 0.933 | 0.569 | 0.349 | 0.692 | -1.52 | 0.269 | -0.0335 | -0.368 | -0.448
8 | GATGCAGGGTCAAGGCCAGAGTACGCGTATTGAT | 1.47 | 3.42 | -0.201 | -0.81 | 1.2 | 3.59 | 0.224 | 3.86 | 0.306 | 4.54 | 3.44 | 5.2 | 4.79 | 1.98 | 5.72 | 3.46 | 0.878 | 1.78
9 | CCAGACTGGTGAGAAGGTAACTCAGCCTCGATTA | -0.548 | -0.378 | -1.06 | -0.669 | 0.4 | -0.321 | -0.553 | -0.228 | -0.0331 | -0.455 | -0.313 | -0.398 | -0.424 | -0.127 | -0.237 | -0.0936 | -0.27 | -0.352
10 | TCGAGTAGGTTAGTCGGGGCATTCAACCAACATA | 2.51 | 2.16 | -0.398 | -0.896 | -0.069 | 0.309 | -0.2 | 0.545 | 0.0845 | 0.517 | 0.661 | 0.183 | 0.0739 | 0.482 | 0.119 | 1.28 | 0.217 | 0.466
11 | TAATATAGGTAAACAGGTGAAAGTCCGTAAGTTA | 6.47 | 6.56 | 2.22 | 1.8 | 2.01 | 0.69 | 0.586 | 1.12 | 1.5 | 0.768 | 0.737 | 0.857 | 0.756 | 0.169 | 1.26 | 0.862 | 0.313 | 0.444
12 | CCAGACAGGTGACAAGGTAACTCAGCCTCGATTA | 1.41 | 1.61 | -0.344 | -0.0688 | 0.918 | -0.151 | -0.207 | 0.278 | 0.367 | 0.783 | 0.759 | 0.862 | 0.728 | 0.06 | 0.446 | 1.24 | 0.784 | -0.45
13 | TGAATGAGGGTATAAGATCAGGGAACGTTGCAAA | 0.322 | 0.573 | 0.938 | 0.423 | 0.497 | 0.178 | 0.202 | 0.234 | -0.0465 | 0.303 | -0.0361 | 0.617 | 0.546 | -0.155 | 0.383 | 0.461 | -0.277 | 0.159
14 | AGAATGAGGTTATACGTAGATCAGGGAAGAAAGT | 4.01 | 1.92 | 0.956 | 1.16 | 0.9 | 1.2 | 0.682 | 1.82 | 0.738 | 1.54 | 1.19 | 1.88 | 1.24 | 1.35 | 2.23 | 2.23 | 0.863 | 0.864
15 | CCTACTGGGCCACGGTCATTGATCAGTCAAAGCA | 4.71 | 5.29 | -0.475 | -0.479 | 0.397 | -0.436 | -0.0793 | -0.106 | -0.863 | 1.56 | 1.5 | 0.43 | 0.896 | -1.25 | -0.391 | 0.204 | -0.144 | -0.135
